From PubChem BioAssay
An excerpt weighted towards active compounds, which were near 6.2% of everything screened.
Marburg entry inh: inhibitors of Marburg virus binding or cell entry; Marburg virus pseudotyped entry inhibition, cell reporter; actives 1.8% (n = 300,000); Potency, µM (doses to about 37.8 µM), hits mostly inhibitors; AID 540276; calls by dose curve; tested in HEK293 cells
FMDV antiviral: foot and mouth disease virus antiviral activity | FMDV antiviral cell-based qHTS | Potency, µM (highest dose often 57.9 µM), actives largely listed as inhibitors | actives 1.2% (n = 410,000); calls by dose curve; tested in HEK293T cells; also: read-out not given here; nearly all actives have a fitted effect of over 45% in size
HCMV inh: human cytomegalovirus inhibition | HFF cells, HCMV-luciferase reporter, 72 h; stronger effect = lower value | activity change, negative = inhibition, % at 57.5 µM | actives 4.5% (n = 410,000) | AID 1259415; in the data active = activity change below about -60%; inconclusive = no clear call, values can overlap the other calls; inactive = above about -39%
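After 16 h attachment at 37C, HFF cells received test compound and HCMV-luciferase (1 PFU/cell); reporter luminescence read 72 h later, data normalized against buffer-only and known inhibitor Salinomycin.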
LASV entry inh: blocks Lassa virus binding to or entry into cells | Lassa virus pseudotype entry inhibition, cell reporter | Potency, µM (highest dose often 37.9 µM), hits mostly inhibitors | actives 1.2% (n = 300,000) | AID 540256; calls by dose curve; tested in HEK293 cells; also: nearly all actives have a fitted effect of over 50% in size
Numbers stand for hits; n = inactive; u = inconclusive; x = no result shown; ! = not active in a repeat.

SMILES	Marburg entry inh	FMDV antiviral	HCMV inh	LASV entry inh
Cc1cc(/C=N\NC(=O)COc2cccc3cccnc23)c(C)n1-c1ccc(Br)cc1	n	n	u	n
N#Cc1ccc(/C=C\c2nccc3c2[nH]c2ccccc23)cc1	u	n	-76.5	n
COc1ccc(CCNC(=O)CCCN2C(=O)c3ccccc3C2=O)cc1	n	n	-81	n
COc1cccc(C(=O)OCC(=O)N2CCc3ccccc32)c1OC	u	n	-98	n
O=C(CN1C(=O)S/C(=C\c2ccc(F)cc2)C1=O)Nc1cccc(S(=O)(=O)NCc2ccco2)c1	n	n	-98	n
CN(C)CCC1Sc2ccccc2Oc2ccccc21 (stereo not drawn)	u	n	n	n
COCCCNC(=O)c1ccc2c(c1)N(Cc1ccccc1)C(=O)c1ccccc1S2	x	n	n	n
CCCCOCCCNC(=O)N[C@H](C(=O)OC)C(C)C	n	n	n	n
Cc1cccc(N(C(=O)C(F)(F)F)C(C(=O)NC2CCCCC2)c2cccs2)c1 (stereo not drawn)	u	n	n	n
CCOc1ccc(CN(CCO)CCO)cc1[N+](=O)[O-]	n	n	-68	n
Cc1ccc(C(=O)O/N=C(\N)c2ccccn2)c(Cl)c1	x	10µM	-80	x
COc1ccc(NCc2cccn2-c2nnc(N3CCC(C)CC3)s2)c(OC)c1	x	2µM	n	n
COc1ccc(-c2nnc3n2N=C(C)CS3)cc1	n	n	n	n
Cc1ccc(Cl)c(NC(=O)CCl)c1Cl	6.31µM	n	u	u
COC(=O)CCCN1C(=O)c2cccc3cccc(c23)C1=O	u	n	n	n
CCn1c(=O)c(C(C)=O)nc2ccccc21	n	n	-65.7	n
Cc1cccc(-c2nc(C#N)c(N3CCCCCC3)o2)c1	n	x	n	n
O=C(Nc1ccccc1)c1nn(-c2ccccc2)c(=O)cc1C(F)(F)F	n	n	n	n
Cc1cc(/C=N/NC(N)=S)c(C)n1-c1cccc(Cl)c1	u	n	-64.7	u
CC(C)C(NC(=O)CC12CC3CC(CC(C3)C1)C2)C(=O)O (stereo not drawn)	u	n	n	n
CCOc1ccc(-c2cccc(NS(=O)(=O)c3ccccc3[N+](=O)[O-])c2)nn1	n	n	n	n
CCOC(=O)Cn1nc(/C=C/c2ccc(OC)cc2)ccc1=O	n	n	-106	n
Cc1c(C(=O)N2CCCC2)oc2c1-c1nn(CC(=O)NCc3ccccc3F)cc1CC2	x	n	-64	n
CN(Cc1cccs1)C(=O)COc1ccc(-c2nnco2)cc1	n	n	-100	n
COc1ccccc1C(=O)Nc1ccc(S(=O)(=O)N2CCCC2)cc1	n	n	n	n
SMILES	Marburg entry inh	FMDV antiviral	HCMV inh	LASV entry inh
COc1ccccc1NS(=O)(=O)c1cccc(C(=O)NC2CCN(Cc3ccccc3)CC2)c1	u	u	x	n
CC(=O)c1c(C)[nH]c(C(=O)OCC(=O)N2CCN(S(=O)(=O)c3ccc(C)cc3)CC2)c1C	x	n	n	x
Cc1ccc2nc(Nc3nc(CSc4nnc(C)s4)cc(=O)[nH]3)nc(C)c2c1	n	n	-80.8	x
O=C(CC(c1ccccc1)c1ccccc1O)N1CCCCC1 (stereo not drawn)	x	n	-82	x
CN(C)S(=O)(=O)c1ccc(C(=O)NCCSc2c(-c3ccccc3)[nH]c3ccccc23)cc1	n	u	-72	u
CCOC(=O)[C@]12Cc3ccsc3[C@H]1N(Cc1ccccc1)C(=O)c1ccccc12	x	u	n	x
Cc1ccc(C)c(N2CCN(C(=O)C3CCN(S(=O)(=O)c4c(C)noc4C)CC3)CC2)c1	n	u	-68	x
CC1(c2ccc(Cl)cc2)CC(C)(C)N(C(=O)c2cccc(F)c2)c2ccccc21 (stereo not drawn)	x	n	-64.8	n
CCN1CCN(C(=O)c2ccc3c(c2)c(C)c(C)n3Cc2ccccc2)CC1	n	n	n	n
Cc1cccc(-n2ncc3c2CCCC3NC(=O)CCc2cccnc2)c1C (stereo not drawn)	x	n	-63	x
CNC(=S)NNC(=O)c1sccc1OCc1ccc(C)cc1	n	n	n	n
COc1ccc(N(CC(=O)Nc2cc(C)on2)S(=O)(=O)c2cc(C)ccc2C)cc1	u	n	-91	n
Cc1nc2ccccc2n1/N=C/c1ccc([N+](=O)[O-])o1	14.6µM	x	-66.7	u
CC(=O)c1ccc(OCc2cc(C(=O)N3CCC(c4ccncc4)CC3)no2)cc1	x	u	-81	x
Nc1nsnc1C(=O)NCCO	n	n	n	n
COc1ccc2c(c1)c(C)cc[n+]2Cc1ccccc1	x	u	-85	x
O=C(Nc1cccc2[nH]ncc12)c1ccc(F)cc1	u	n	-75.7	n
CCCCC(=O)N1c2ccccc2C(C)(c2ccccc2)CC1(C)C (stereo not drawn)	n	n	n	u
CSc1nc(C)cc(Oc2ccc(=O)n(C)n2)n1	n	n	n	n
CN1C(=S)SC(/[N+]([O-])=C/c2ccc(Cl)cc2)C1(C)C (stereo not drawn)	n	n	-65	n
Oc1ccccc1-n1c(-c2ccccc2)ccc1-c1ccccc1	x	u	-76	x
Cc1cc(C(=O)OCC(=O)Nc2ccc(F)c(F)c2F)c(C)o1	n	n	n	n
OC[C@@H]1CN(CCN2CCOCC2)C[C@H](n2cnc3c(N4CCCC4)ncnc32)O1	x	n	n	x
COc1ccc(CC(=O)Nc2cc(Cl)ccc2N2CCCC2)cc1	u	n	-63	n
O=C(NCCc1c[nH]c2ccccc12)C(=O)NCC1OCCN1S(=O)(=O)c1ccccc1 (stereo not drawn)	n	n	n	u
SMILES	Marburg entry inh	FMDV antiviral	HCMV inh	LASV entry inh
Cn1c(=NC(=O)CS(=O)(=O)c2ccccc2)sc2cc([N+](=O)[O-])ccc21	n	n	-87.2	n
O=C(Nc1ccc(Br)cc1)c1ccc(F)c(S(=O)(=O)NC2CCCCCC2)c1	x	n	-98	u
O=C(Cn1cnc2c(nnn2-c2ccccc2)c1=O)N1CCCc2ccccc21	x	u	n	x
O=C(c1ccc([N+](=O)[O-])o1)N1CCN(c2nc3c(F)cc(F)cc3s2)CC1	u	n	n	n
COc1ccc2nc(C(F)(F)Cl)c(C#N)c(N)c2c1	x	n	-88	x
O=C(Nc1ccc(Cl)c(S(=O)(=O)N2CCCCC2)c1)c1ccncc1	u	n	-77	n
CCCOc1ccccc1N/C(=N/c1nc(C)cc(C)n1)NC(=O)Nc1ccc(Cl)cc1	0.71µM	n	n	u
CC(C)(C)S(=O)N1Cc2cc(C(=O)NCC(F)(F)F)nc(-c3cccc(-c4cccc(F)c4)c3)c2[C@@H]1CCO (stereo partly drawn)	x	n	-77	x
CC(CN1CCNCC1)(NS(=O)(=O)c1ccccc1)c1ccccc1 (stereo not drawn)	11.2µM	n	n	n
O=C(Nc1cccc2ccccc12)c1ccc(F)cc1	x	n	n	x
Cc1ccccc1NC(=O)c1ccc(F)c(S(=O)(=O)N2CCN(c3ccccn3)CC2)c1	n	22µM	u	u
CN(C)c1ccc(C(=O)/C=C/c2ccccc2)cc1	u	n	n	u
CCOCCCNCc1ccc(OC)cc1	n	n	n	n
CN(CCOc1ccc(Cl)cc1)C(=O)c1cccc(S(=O)(=O)N2CCN(Cc3ccccc3)CC2)c1	x	10µM	u	x
